# Screening results deposited in PubChem by National Center for Advancing Translational Sciences (NCATS).
# The list is not random: actives were taken first. Their share in the collection is about 7%.
# IL-1B inflam inh: inhibitors of inflammasome signaling (IL-1 beta secretion); AID 743279; 360,000 tested, 4.7% active; activity change, % at 57.5 µM; THP-1 LPS/ATP IL-1B secretion, AlphaLISA, 16 h; hits give low values; in the data active = activity change below about -50%; inconclusive = mostly about -30% to -49%; also: % is scaled to controls: 0 for no effect and ±100 for the full control effect
#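 THP-1 cells pretreated 1 hr with compounds (up to 57.5 uM final), then stimulated with LPS (250 ng/mL final) plus ATP (1.25 mM final); secreted IL-1B measured by AlphaLISA after 16 hr, decreased signal indicating inhibition.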
# DRD3 antagonist: antagonists of human D3 dopamine receptor. 360,000 tested, 2.5% active. P35462. AID 652054. D3R cells, DiscoveRx beta-arrestin luminescence, antagonist mode; hits give low values. max response, negative = inhibition, %; in the data active = max response below about -50%; inconclusive = no clear call, values can overlap the other calls; also: % is scaled to controls: 0 for no effect and ±100 for the full control effect
# Target sequence (P35462 whole entry, looked up): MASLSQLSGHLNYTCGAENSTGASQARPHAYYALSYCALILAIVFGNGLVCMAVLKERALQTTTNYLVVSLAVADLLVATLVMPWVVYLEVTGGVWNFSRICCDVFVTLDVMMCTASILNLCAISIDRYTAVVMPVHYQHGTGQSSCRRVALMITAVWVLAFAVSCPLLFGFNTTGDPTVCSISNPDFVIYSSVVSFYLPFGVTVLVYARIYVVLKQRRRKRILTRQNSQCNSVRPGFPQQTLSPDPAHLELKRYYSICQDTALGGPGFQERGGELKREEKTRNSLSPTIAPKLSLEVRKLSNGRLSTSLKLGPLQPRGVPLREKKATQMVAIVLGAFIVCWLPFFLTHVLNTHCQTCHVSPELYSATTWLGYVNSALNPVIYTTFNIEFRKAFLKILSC
#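 Cells expressing the human receptor were seeded at 1500 cells/well, incubated overnight at 37 degrees C in 5% CO2, then exposed to library compounds with dopamine controls for 90 minutes at 37 degrees C before luminescent detection.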
# DRD3 agonist: agonists of human D3 dopamine receptor; D3R DiscoveRx beta-arrestin cells, luminescence, 90 min; 410,000 tested, 0.58% active; P35462; max activation, %; in the data active = max activation above about 30%; also: 0% is about no effect
#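 Agonist-mode cell screen: cells plated at 1500/well and incubated overnight at 37 °C, then exposed to library compounds for 90 min at 37 °C. Detection reagent was added for 30–60 min at room temperature, and luminescence was read.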
# ATXN2 expr inh: reduces ATXN2 reporter expression in HEK-293 cells. 360,000 tested, 0.72% active. HEK-293 ATXN2-luciferase reporter, luminescence, 24 h. Potency, µM (highest dose often 57 µM), for inactives: at the top dose activity change, negative = inhibition, usual class: inhibitors; also: potency is read from the fitted curve at half-maximal effect; % is scaled to controls: 0 for no effect and ±100 for the full control effect; nearly all actives have a fitted effect of over 55% in size
#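 ATXN2-luciferase reporter cells (luciferase flanked by upstream and downstream ATXN2 gene portions) were treated 24 h at 37 °C with compounds at up to 57 uM. SteadyGlo luminescence gave expression; GF-AFC fluorescence gave viability.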
# S2 tox: cell viability loss in ATXN counter-screen; S2 cells (HEK-293 line with an ATXN2-luciferase reporter) viability, CellTiter-Fluor protease fluorescence, 24 h; Potency, µM (series often up to 56.7 µM), most hits filed as cytotoxic; 400,000 tested, 0.49% active; also: potency is read from the fitted curve at half-maximal effect; nearly all actives have a fitted effect of over 40% in size
# a7 integrin act: activates integrin-mediated alleviation for muscular dystrophy; AID 624291; alpha7betagal myoblasts, beta-gal FDG fluorescence, 48 h; 350,000 tested, 0.064% active; Potency, µM (highest dose often 38.3 µM), for the others: at the top dose activation, hits mostly activators;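 also: potency is read from the fitted curve at half-maximal effect; 100% = response of the positive control SU9516; nearly all actives have a fitted effect of over 60% in size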
#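 alpha7betagal+/- myoblasts (passage 13, 250/well) treated 48 h at 37C with compounds at 1:260 dilution of DMSO stock. Lysed, then beta-galactosidase activity read as FDG fluorescence (ex 480/em 540) after 30 min, with pre-read for autofluorescence.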
# An asterisk follows results filed as active; i = inactive; ? = inconclusive; . = no result shown; ! = not active in a repeat; [ ] = remark or other dose. Unless noted, calls follow the shape of the dose curve; as a rule, active = well fitted curve in the direction sought with a large enough effect; inconclusive = small, poorly fitted or top-dose-only effect, or another doubt; inactive = no such curve, though single readings can be large; an effect the other way counts as inactive or inconclusive.
SMILES,IL-1B inflam inh,DRD3 antagonist,DRD3 agonist,ATXN2 expr inh,S2 tox,a7 integrin act
COc1ccccc1N(CC(=O)Nc1ccc(C)c(Cl)c1)S(=O)(=O)c1ccc(C)cc1,.,.,-6,-5%,i,.
CC1CN(CCCCOc2ccc(F)cc2)CC(C)O1 (stereo not given),18,-50*,-18,.,i,-11%
Cc1ccc(CN2C(=O)C(Cc3ccccc3)Nc3ncnc(N4CCCCC4)c32)cc1 (stereo not given),-19,-84*!,-22,2%,?,-8%
Cc1cccc(N2CCN(Cc3nc(-c4ccc(F)cc4F)oc3C)CC2)n1,1,-86*,-16,-25%[2.22 µM],?,-42%
COc1ccccc1CCn1cnc(-c2ccc(Br)cc2)c1C(C)C,0,2,0,?,.,.
CCOC(=O)c1sc(=S)[nH]c1C,15,-52*,2,7%,i,-8%
CCCCNC(=O)COC(=O)c1c2c(nc3ccccc13)CCC2,30,26,-5,4%,i,17%
CCC(CC)C(=O)Nc1cccc(/C(C)=N/NC(=O)c2c(Br)cnn2C)c1,-24,-51*,0,6%,i,12%
CC(=NNc1nc2ccccc2s1)c1ccncn1,-94*,-57*,-9,?,.,-51%
COc1ccc(C(=O)/C=C/C(=O)N(Cc2ccccc2OC)C(C(=O)NC2CCCCC2)c2ccncc2)c(O)c1 (stereo not given),-78*,0,-40,24µM*,.,4%
O=C(O)Cn1c(=O)c2cccn2c2ccccc21,-11,-8,3,.,i,16%
Cc1cnc(C(=O)N2CCCC(N3CCN(c4cccc(C(F)(F)F)c4)CC3)C2)cn1 (stereo not given),-62*,5,-8,-7%,i,-47%
COc1cccc2c1C(=O)C=C(C)C2=O,-100*,-29,1,?,.,-330%
CC1(C(=O)NCCC#N)CCN1C(=O)C1(c2ccccc2)CC1 (stereo not given),-17,-63*,-10,-1%,i,.
COc1ccc(C)cc1Nc1n[n+](-c2ccccc2)c(-c2ccc(C(=O)O)cc2)s1,39,1,-22,8%,i,30%
CCOC(=O)C1=C(CP(=O)(c2ccccc2)c2ccccc2)NC(=O)NC1c1ccc(Cl)cc1 (stereo not given),-55*,-3,-4,1%,?,?
COc1ccc(C2C3(C#N)C(N)=NC(OC)(OC)C23C#N)cc1 (stereo not given),-92*,9,1,?,?,16%
COC(=O)c1sc2nc(-c3ccco3)ccc2c1N,9,-14,-9,9%,i,7%
COC(=O)[C@]12CCCCC=C1N(Cc1ccc3c(c1)OCO3)C(=O)[C@H](CC(=O)N1CCN(C(=O)c3ccco3)CC1)C2,-56*,13,9,.,.,.
CC(=O)OC1C=CCC2C(=O)c3cccc(O)c3C(O)C12 (stereo not given),-6,12,2,10%,i,4%
CN(Cc1ccccc1)C(=O)c1[nH]cnc1C(=O)Nc1ccc(Br)cc1F,22,5,-1,-15%,i,3%
Cn1cccc1CNCc1ccccc1Cl,-17,-64*,-31,-5%,i,1%[7.66 µM]
CCc1ccc(/C=C2\SC(=S)N(CCC(=O)NCCCN3CCOCC3)C2=O)cc1,-88*,10,1,50%,?,20%
CCCCc1ccc(NC(=S)Nc2ccc(Nc3ccc(OC)cc3)cc2)cc1,0,-80*,-5,-6%,i,-32%
C[C@H]1CN([C@@H](C)CO)C(=O)CCCn2nncc2CO[C@@H]1CN(C)S(=O)(=O)c1ccccc1,18,-3,-3,11%,i,12%
SMILES,IL-1B inflam inh,DRD3 antagonist,DRD3 agonist,ATXN2 expr inh,S2 tox,a7 integrin act
CCOC(=O)CCCCNCc1ccccc1,4,-70*,-17,0%,i,9%
Cc1cc(NC(=O)CCCC(=O)N(c2ccccc2)C(C(=O)NC2CCCCC2)c2cccs2)no1 (stereo not given),7,19,3,5%,i,0%
CCOC(=O)/C(C(=O)Nc1ccccc1Br)=C1/NC(C)(C)Cc2ccccc21,13,36,0,3%,i,4%
CCOC(=O)N1C(=O)[C@@](CC)(c2ccccc2)N1C(=O)OCC,.,?,-5,-35%,32µM*,10%
COc1cn(-c2ccccc2)nc1C(=O)Nc1ccc(C)cc1,?,-14,-11,20%,i,6%
COc1ccc(NS(=O)(=O)c2ccc(C)c(C(=O)NC3CCN(Cc4ccccc4)CC3)c2)cc1,12,-29,-38,-25%,i,-15%
Cc1cc(C)cc(NC(=O)c2ccc(CN3CCc4ccccc4C3)cc2)c1,-73*,-67*,-11,-25%,i,-42%
CC1CCc2c(sc3nc(C(C)(C)C)nc(N4CCN(C(=O)CCl)CC4)c23)C1 (stereo not given),-95*,0,3,?,?,-57%
CCCS(=O)(=O)c1c(S(=O)(=O)CCC)c2ccc(C(N)=O)cn2c1C(=O)OC,-4,4,15,36%,i,-5%
Cc1ccc2c(c1)-c1c(cnn1CC(=O)N1CCN(c3ccccc3F)CC1)CO2,.,.,3,8%,i,.
CCC(=O)Nc1nc2ccccc2n1CCN(C)C,-11,-81*,-1,-12%,i,13%
O=[N+]([O-])c1ccc(NCc2ccc(Cl)cc2)nc1,-78*,-14,-13,14%,i,6%
CCOc1ccc(CC(=NCCc2ccccc2)C2=C(O)CC(C)(C)CC2=O)cc1OCC,-66*,-3,4,-10%,i,-10%
O=C(CN1CCCCC1)N1c2ccccc2CCc2ccccc21,-18,-21,-10,4%,i,14%
COc1ccc(Nc2nc(NCc3ccco3)nc(N/N=C/c3ccc(O)cc3)n2)cc1,-69*,-12,-7,5%,i,-5%
CCN(C(=O)Cc1c(C(=O)O)n(C)c2ccccc12)c1cccc(C)c1,36,17,3,.,i,-6%
COc1ccc(NS(=O)(=O)c2c(F)cccc2F)cc1S(=O)(=O)N1CCOCC1,-5,-30,1,-16%,i,-5%
O=c1cc(-c2ccccc2)n(S(=O)(=O)c2ccccc2)o1,-8,?,-3,0%,i,22%
CC(C)(C)c1ccc(OCc2ccc(C(=O)Nc3cccnc3)o2)cc1,-51*,4,-13,?,?,-20%
